# Test results: the supplement of paper PMC12282887
# ± gives the standard deviation of the averaged measurements.
# How the values were obtained:
# Experiment in all cases: promoter activity interaction Z-score (Lux/OD deviation from empty-vector control); higher = stronger promoter induction by the compound
# [1] = tested on: E. coli BW25113 acrABp lux reporter
# Summary of the method: (§1)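 E. coli BW25113 (wild type or marA, soxS or rob deletion) carrying low-copy luxCDABE promoter reporters grew in 40 µl LB Lennox in 384-well plates at 37°C. Each compound was tested at four 1:2 dilutions in biological duplicates. OD600 and luminescence were read every 30 min for 12 h. Areas were taken over 0–8 h (wild type) or 1–9 h (mutants), and wells below 10% of median growth area were removed. The score is the Z-transformed residual of growth-normalised luminescence fitted against the empty-vector control.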
# [2] = tested on: E. coli BW25113 micFp lux reporter
# Summary of the method: as §1
# [3] = tested on: E. coli BW25113 ompFp lux reporter
# Summary of the method: as §1
# [4] = tested on: E. coli BW25113 robp lux reporter
# Summary of the method: as §1
# [5] = tested on: E. coli BW25113 soxSp lux reporter
# Summary of the method: as §1
# [6] = tested on: E. coli BW25113 tolCp lux reporter
# Summary of the method: as §1
# [7] = 24.3 µg/ml, genetic background: wild type
# [8] = 24.3 µg/ml, genetic background: ΔmarA
# [9] = 24.3 µg/ml, genetic background: Δrob
# [10] = 24.3 µg/ml, genetic background: ΔsoxS
# [11] = 48.5 µg/ml, genetic background: wild type
# [12] = 48.5 µg/ml, genetic background: ΔmarA
# [13] = 48.5 µg/ml, genetic background: Δrob
# [14] = 48.5 µg/ml, genetic background: ΔsoxS
# [15] = 97.1 µg/ml, genetic background: wild type
# [16] = 97.1 µg/ml, genetic background: ΔmarA
# [17] = 97.1 µg/ml, genetic background: Δrob
# [18] = 97.1 µg/ml, genetic background: ΔsoxS
# [19] = 194.2 µg/ml, genetic background: wild type
# [20] = 194.2 µg/ml, genetic background: ΔmarA
# [21] = 194.2 µg/ml, genetic background: Δrob
# [22] = 194.2 µg/ml, genetic background: ΔsoxS
compound,measurement,setting,value
Cn1c(=O)c2c(ncn2C)n(C)c1=O [Caffeine],promoter activity interaction Z-score,[1]; [7],-0.0906 ± 0.17
same,promoter activity interaction Z-score,[1]; [8],1.25 ± 2.5
same,promoter activity interaction Z-score,[1]; [9],0.229 ± 0.12
same,promoter activity interaction Z-score,[1]; [10],0.234 ± 0.23
same,promoter activity interaction Z-score,[1]; [11],0.0551 ± 0.06
same,promoter activity interaction Z-score,[1]; [12],0.244 ± 1.1
same,promoter activity interaction Z-score,[1]; [13],0.254 ± 0.35
same,promoter activity interaction Z-score,[1]; [14],0.3 ± 0.18
same,promoter activity interaction Z-score,[1]; [15],0.0174 ± 0.31
same,promoter activity interaction Z-score,[1]; [16],0.17 ± 0.29
same,promoter activity interaction Z-score,[1]; [17],0.132 ± 0.014
same,promoter activity interaction Z-score,[1]; [18],0.864 ± 1
same,promoter activity interaction Z-score,[1]; [19],0.303 ± 0.24
same,promoter activity interaction Z-score,[1]; [20],-0.0252 ± 0.29
same,promoter activity interaction Z-score,[1]; [21],0.0753 ± 0.22
same,promoter activity interaction Z-score,[1]; [22],0.762 ± 0.37
same,promoter activity interaction Z-score,[2]; [7],1.28 ± 0.39
same,promoter activity interaction Z-score,[2]; [8],1.01 ± 0.13
same,promoter activity interaction Z-score,[2]; [9],0.0768 ± 0.058
same,promoter activity interaction Z-score,[2]; [10],1.65 ± 0.72
same,promoter activity interaction Z-score,[2]; [11],2.71 ± 0.15
same,promoter activity interaction Z-score,[2]; [12],1.72 ± 0.17
same,promoter activity interaction Z-score,[2]; [13],-0.0682 ± 0.092
same,promoter activity interaction Z-score,[2]; [14],2.27 ± 0.1
same,promoter activity interaction Z-score,[2]; [15],3.93 ± 0.29
same,promoter activity interaction Z-score,[2]; [16],3.13 ± 0.049
same,promoter activity interaction Z-score,[2]; [17],-0.0129 ± 0.082
same,promoter activity interaction Z-score,[2]; [18],4.2 ± 0.47
same,promoter activity interaction Z-score,[2]; [19],9.84 ± 0.76
same,promoter activity interaction Z-score,[2]; [20],6.96 ± 1.9
same,promoter activity interaction Z-score,[2]; [21],0.216 ± 0.022
same,promoter activity interaction Z-score,[2]; [22],9.87 ± 0.2
same,promoter activity interaction Z-score,[3]; [7],0.171 ± 0.69
same,promoter activity interaction Z-score,[3]; [8],0.0413 ± 0.047
same,promoter activity interaction Z-score,[3]; [9],0.636 ± 0.1
same,promoter activity interaction Z-score,[3]; [10],0.0579 ± 0.15
same,promoter activity interaction Z-score,[3]; [11],0.648 ± 0.61
same,promoter activity interaction Z-score,[3]; [12],0.121 ± 0.51
same,promoter activity interaction Z-score,[3]; [13],-0.106 ± 0.46
same,promoter activity interaction Z-score,[3]; [14],-0.0276 ± 0.3
same,promoter activity interaction Z-score,[3]; [15],-0.351 ± 0.49
same,promoter activity interaction Z-score,[3]; [16],0.00292 ± 0.16
same,promoter activity interaction Z-score,[3]; [17],-0.133 ± 0.69
same,promoter activity interaction Z-score,[3]; [18],0.291 ± 0.42
same,promoter activity interaction Z-score,[3]; [19],0.651 ± 0.51
same,promoter activity interaction Z-score,[3]; [20],0.268 ± 0.19
same,promoter activity interaction Z-score,[3]; [21],0.227 ± 0.64
same,promoter activity interaction Z-score,[3]; [22],0.245 ± 0.21
same,promoter activity interaction Z-score,[4]; [7],0.0869 ± 0.41
same,promoter activity interaction Z-score,[4]; [8],1.13 ± 1.2
same,promoter activity interaction Z-score,[4]; [9],0.442 ± 0.56
same,promoter activity interaction Z-score,[4]; [10],1.35 ± 0.27
same,promoter activity interaction Z-score,[4]; [11],1.03 ± 0.53
same,promoter activity interaction Z-score,[4]; [12],-0.488 ± 0.27
same,promoter activity interaction Z-score,[4]; [13],0.545 ± 0.89
same,promoter activity interaction Z-score,[4]; [14],1.19 ± 0.12
same,promoter activity interaction Z-score,[4]; [15],-0.142 ± 0.26
same,promoter activity interaction Z-score,[4]; [16],-0.194 ± 0.34
same,promoter activity interaction Z-score,[4]; [17],-0.0955 ± 0.42
same,promoter activity interaction Z-score,[4]; [18],-0.0533 ± 0.92
same,promoter activity interaction Z-score,[4]; [19],-0.121 ± 0.73
same,promoter activity interaction Z-score,[4]; [20],-0.257 ± 0.088
same,promoter activity interaction Z-score,[4]; [21],0.111 ± 1.4
same,promoter activity interaction Z-score,[4]; [22],-1.19 ± 0.4
same,promoter activity interaction Z-score,[5]; [7],-0.0276 ± 0.14
same,promoter activity interaction Z-score,[5]; [8],0.29 ± 0.3
same,promoter activity interaction Z-score,[5]; [9],0.512 ± 0.15
same,promoter activity interaction Z-score,[5]; [10],-0.000875 ± 0.083
same,promoter activity interaction Z-score,[5]; [11],0.149 ± 0.051
same,promoter activity interaction Z-score,[5]; [12],0.331 ± 0.32
same,promoter activity interaction Z-score,[5]; [13],0.0369 ± 0.011
same,promoter activity interaction Z-score,[5]; [14],0.0413 ± 0.11
same,promoter activity interaction Z-score,[5]; [15],0.0939 ± 0.035
same,promoter activity interaction Z-score,[5]; [16],0.405 ± 0.044
same,promoter activity interaction Z-score,[5]; [17],0.395 ± 0.12
same,promoter activity interaction Z-score,[5]; [18],0.167 ± 0.44
same,promoter activity interaction Z-score,[5]; [19],0.212 ± 0.044
same,promoter activity interaction Z-score,[5]; [20],0.529 ± 0.026
same,promoter activity interaction Z-score,[5]; [21],0.257 ± 0.16
same,promoter activity interaction Z-score,[5]; [22],0.6 ± 0.85
same,promoter activity interaction Z-score,[6]; [7],-0.298 ± 0.42
same,promoter activity interaction Z-score,[6]; [8],0.922 ± 0.83
same,promoter activity interaction Z-score,[6]; [9],-0.0951 ± 0.85
same,promoter activity interaction Z-score,[6]; [10],0.425 ± 0.39
same,promoter activity interaction Z-score,[6]; [11],0.642 ± 1.2
same,promoter activity interaction Z-score,[6]; [12],0.724 ± 0.083
same,promoter activity interaction Z-score,[6]; [13],-0.684 ± 0.056
same,promoter activity interaction Z-score,[6]; [14],0.896 ± 0.56
same,promoter activity interaction Z-score,[6]; [15],0.921 ± 0.51
same,promoter activity interaction Z-score,[6]; [16],0.55 ± 0.57
same,promoter activity interaction Z-score,[6]; [17],-0.368 ± 0.11
same,promoter activity interaction Z-score,[6]; [18],1.64 ± 0.38
same,promoter activity interaction Z-score,[6]; [19],1.37 ± 0.41
same,promoter activity interaction Z-score,[6]; [20],1.61 ± 1.5
same,promoter activity interaction Z-score,[6]; [21],0.892 ± 0.67
same,promoter activity interaction Z-score,[6]; [22],0.579 ± 1
